From PubChem BioAssay AID1508625 (Wald Lab, School of Medicine, Case Western Reserve …, 2021)

Assay: small molecules boosting NK-mediated OVCAR3 lysis – imaging, primary NK cells, calcein-AM imaging, primary screen (AID 1508625);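 further: compound given to NK cells 16 h before adding targets at 1.5 to 1 ratio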;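 on z-score: more negative robust z means stronger NK killing of tumor cells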
Conditions: OVCAR3 lysis by primary NK cells, at 5 µM; z-score: measured here: robust Z-score, single-point normalisation

Structure (SMILES)	corrected activity, negative = more killing [%]	z-score
COc1ccc(N2C(=O)c3ccc(C)cc3C2=O)cc1OC	-6.75	-2.54
CC(C(=O)NCCC1=CCCCC1)c1ccc([N+](=O)[O-])cc1 (configuration not stated)	-0.521	-0.29
O=C(Nc1ccc2c(c1)OCCO2)c1cc2cc3ccc(Cl)cc3nc2o1	-3.48	-0.854
CC1C2CCCN2CCN1Cc1cccc(Oc2ccccc2)c1 (configuration not stated)	-1.23	-0.537
Cc1ccc(OCCN2CCNCC2)c(Br)c1	-2.45	-1.36
CC1CCC2C(=O)N(c3ccc(N4CC5(C)CC4CC(C)(C)C5)c([N+](=O)[O-])c3)C(=O)C2C1 (configuration not stated)	-1.82	-0.661
CCOc1ccc(OCC(=O)NC(C)C)cc1	-5.07	-2.82
CCCn1c(C)nc2c(=O)oc3ccccc3c21	3.04	0.943
CCOC(=O)C(C)Sc1nc2c([nH]c3ccccc32)c(=O)n1C (configuration not stated)	-3.61	-0.899
CC(=O)SCCC(=O)N1C(C)CCCC1C(=O)O (configuration not stated)	-3.02	-1.19
Cc1cc(Cl)nc(Cl)c1C(=O)O	0.175	0.0658
COc1ccc(NC(=O)c2coc(=O)c3ccccc23)cc1Cl	-3.91	-1.24
O=C(Nc1ccc(Cl)cc1)c1cc(S(=O)(=O)NC2CCCC2)ccc1F	-2.8	-0.756
O=c1c2cc3c(cc2nc(SCc2cccc(F)c2)n1Cc1ccco1)OCO3	-3.76	-0.995
COc1ccc(OC)c(C2Nc3ccccc3NC3=C2C(=O)CC(C)(C)C3)c1 (configuration not stated)	-5.96	-1.85
Cc1ccc(C)c(Cn2cccc2C#N)c1	-4.01	-1.08
Cn1c(SCC(=O)c2ccccc2)nc2c([nH]c3ccccc32)c1=O	-5.65	-1.41
O=C(Nc1cccc(Br)c1)c1ccc2snnc2c1	-3.91	-1.17
O=CN1CCN(c2nc3ccccc3nc2C(F)(F)F)CC1	-2.49	-1.02
Cc1c(Cl)cccc1N=Cc1ccc(O)cc1	-1.33	-0.563
Cc1ccc(S(=O)(=O)NN=Cc2ccc(I)cc2)cc1	-2.58	-0.82

Structure (SMILES)	corrected activity, negative = more killing [%]	z-score
Cc1ccc(C2C(=C(O)c3ccc(Cl)cc3)C(=O)C(=O)N2CCCn2ccnc2)cc1 (configuration not stated)	-3.13	-1.2
O=C1NC(=S)SC1=Cc1cc(Cl)ccc1O	-4.39	-1.87
COc1ccc(C(=O)Nc2ccc3oc(-c4ccccc4)nc3c2)cc1OC	-2.95	-1.28
CC(C)c1ccc(OCC(=O)Nc2ccc3c(c2)OCCO3)cc1	-2.45	-0.869
CCOc1ccccc1C=Nc1ccc(Cl)cc1Cl	-4.37	-1.86
CCOC(=O)c1ccc2c(c1)[C@@H]1C=CC[C@@H]1[C@H](c1ccccc1C(F)(F)F)N2	-3.03	-0.905
O=C(NN=Cc1c(Br)cc(Br)c(O)c1Br)c1ccncc1	-1.17	-0.607
CNC(=O)C(C)Oc1cccc(Cl)c1 (configuration not stated)	-2.63	-1.46
Cc1ccc2c(C)nc(SCc3ccc(Cl)cc3)nc2c1	-2.17	-0.674
O=C(NC1CCCC1)c1c[nH]c2ccc(S(=O)(=O)Nc3cccc(C(F)(F)F)c3)cc2c1=O	-7.02	-1.72
COc1ccc(-c2csc(Nc3ccc(NC(C)=O)cc3)n2)cc1OC	1.84	0.823
CC(=O)Nc1ncc(Br)cc1[N+](=O)[O-]	-1.26	-0.391
CC(=O)NCCNC(=O)c1ccc(Cn2c(=S)[nH]c3cc4c(cc3c2=O)OCO4)cc1	-3.96	-1.05
Cc1ccc(N2C(=O)C(N3C(=O)c4cccc([N+](=O)[O-])c4C3=O)C2c2ccc(F)cc2)cc1F (configuration not stated)	-2.91	-0.904
Cc1ccc(NC(=O)CCNC(=O)Cn2cnc3ccccc3c2=O)c(Br)c1	-0.469	-0.149
CCN1CCN(C(=O)C2c3ccccc3C(=O)N(C)C2c2cccs2)CC1 (configuration not stated)	-7.01	-1.74
O=C(NN=Cc1ccc[nH]1)C(O)c1ccccc1 (configuration not stated)	-2.59	-0.823
COCCCNC(=O)C1c2ccccc2C(=O)N(C)C1c1cccs1 (configuration not stated)	-4.54	-1.13
O=C(Nc1cc([N+](=O)[O-])ccc1Cl)c1cnc2n(c1=O)CCS2	-1.04	-0.332
CN(C)c1ccc(C=C(C(=O)c2ccccc2)c2nc3ccccc3[nH]2)cc1	-1.99	-1.03
N=C1NC(=O)C(=Cc2ccc(F)cc2)S1	-5.91	-2.51

Structure (SMILES)	corrected activity, negative = more killing [%]	z-score
Cc1ccc(NCc2cccnc2)cc1	-1.25	-0.529
CCOc1ccc(C2C(=C(O)c3ccccc3)C(=O)C(=O)N2CCO)cc1 (configuration not stated)	-2.61	-0.996
CC(=O)OC1CC(C)N(C(=O)c2ccccc2)c2ccc(C)cc21 (configuration not stated)	-5.57	-1.73
CC(=O)c1cccc(NC(=O)C2CCN(C(=O)c3ccc(F)cc3)CC2)c1	-3.29	-1.22
CCOC(=O)C1=C(N)OC2=C(C(=O)CC(C)(C)C2)C1c1ccc(O)cc1 (configuration not stated)	-4.12	-1.28
O=C(CCn1c(=O)c2sccc2n(Cc2cc(=O)n3ccccc3n2)c1=O)NCc1ccc2c(c1)OCO2	-7.55	-2.14
COc1ccccc1OCCCCCCN1CCOCC1	-4.44	-1.82
Cc1ccc(-c2sc3nc(-c4ccccc4)ccc3c2N)c(C)c1	-3.23	-1.23
CN(Cc1ccccc1)Cc1c(O)ccc2c(=O)c(Oc3ccccc3Br)c(C(F)(F)F)oc12	2.2	0.682
Cc1cc(C)cc(-n2cnc3cc(C(=O)NC4CCCCC4C)ccc32)c1 (configuration not stated)	-2.86	-0.771
COc1cc(OC)c(CN2CCN3CCCC3C2C)cc1Br (configuration not stated)	-2.76	-1.21
O=C(O)CN1C(=O)c2ccc(C(=O)O)cc2C1=O	-5.22	-1.62
CC1=NN(C(=O)C(C)C)C(O)(c2ccccc2)C1 (configuration not stated)	-7.14	-3.83
CCOC(=O)c1ccc2c(c1)[C@@H]1C=CC[C@@H]1[C@H](c1ccccc1Br)N2	3.06	0.914
CCC(=O)Nc1ccc(Cl)c(NC(=O)COc2ccc(Br)cc2)c1	-0.00546	-0.00304
C(=Cc1ccccc1)CN1CCN(C2c3ccccc3-c3ccccc32)CC1	-0.148	-0.0313
Cc1oc2c(C)c3oc(=O)c(C)c(C)c3cc2c1-c1ccccc1	-1.87	-0.558
N#Cc1c(NC(=O)c2ccc(Cl)c(S(=O)(=O)N3CCOCC3)c2)sc2c1CCCC2	-5.49	-1.95
COc1ccc(N2CCN(C(=O)c3ccc4ccccc4n3)CC2)cc1	-1.53	-0.85
